Test results from PubChem BioAssay AID2073 (Sanford-Burnham Center for Chemical Genomics, 2009).
Among all 290,000 compounds or so, about 570 (0.2%) were called active. Inconclusive results (about 1%) are left out. Shown is part of a subset that was picked to be rich in actives. Unmarked numbers belong to inactive results. Rule as the data show it: active = inhibition mostly above about 51% (no sharp cut-off); inconclusive = no clear call, values can overlap the other calls; inactive = mostly below about 53%.

target: Voltage-dependent N-type calcium channel subunit alpha-1B (Homo sapiens) (UniProt Q00975); assay: disruptors of CaV2.2 binding to Mint1 – biochemical, HTRF (AID 2073); settings: HTRF protein-protein interaction, Mint1-CaV2.2; at 20 µM; active compounds read high
Sequence (Q00975 whole entry, looked up): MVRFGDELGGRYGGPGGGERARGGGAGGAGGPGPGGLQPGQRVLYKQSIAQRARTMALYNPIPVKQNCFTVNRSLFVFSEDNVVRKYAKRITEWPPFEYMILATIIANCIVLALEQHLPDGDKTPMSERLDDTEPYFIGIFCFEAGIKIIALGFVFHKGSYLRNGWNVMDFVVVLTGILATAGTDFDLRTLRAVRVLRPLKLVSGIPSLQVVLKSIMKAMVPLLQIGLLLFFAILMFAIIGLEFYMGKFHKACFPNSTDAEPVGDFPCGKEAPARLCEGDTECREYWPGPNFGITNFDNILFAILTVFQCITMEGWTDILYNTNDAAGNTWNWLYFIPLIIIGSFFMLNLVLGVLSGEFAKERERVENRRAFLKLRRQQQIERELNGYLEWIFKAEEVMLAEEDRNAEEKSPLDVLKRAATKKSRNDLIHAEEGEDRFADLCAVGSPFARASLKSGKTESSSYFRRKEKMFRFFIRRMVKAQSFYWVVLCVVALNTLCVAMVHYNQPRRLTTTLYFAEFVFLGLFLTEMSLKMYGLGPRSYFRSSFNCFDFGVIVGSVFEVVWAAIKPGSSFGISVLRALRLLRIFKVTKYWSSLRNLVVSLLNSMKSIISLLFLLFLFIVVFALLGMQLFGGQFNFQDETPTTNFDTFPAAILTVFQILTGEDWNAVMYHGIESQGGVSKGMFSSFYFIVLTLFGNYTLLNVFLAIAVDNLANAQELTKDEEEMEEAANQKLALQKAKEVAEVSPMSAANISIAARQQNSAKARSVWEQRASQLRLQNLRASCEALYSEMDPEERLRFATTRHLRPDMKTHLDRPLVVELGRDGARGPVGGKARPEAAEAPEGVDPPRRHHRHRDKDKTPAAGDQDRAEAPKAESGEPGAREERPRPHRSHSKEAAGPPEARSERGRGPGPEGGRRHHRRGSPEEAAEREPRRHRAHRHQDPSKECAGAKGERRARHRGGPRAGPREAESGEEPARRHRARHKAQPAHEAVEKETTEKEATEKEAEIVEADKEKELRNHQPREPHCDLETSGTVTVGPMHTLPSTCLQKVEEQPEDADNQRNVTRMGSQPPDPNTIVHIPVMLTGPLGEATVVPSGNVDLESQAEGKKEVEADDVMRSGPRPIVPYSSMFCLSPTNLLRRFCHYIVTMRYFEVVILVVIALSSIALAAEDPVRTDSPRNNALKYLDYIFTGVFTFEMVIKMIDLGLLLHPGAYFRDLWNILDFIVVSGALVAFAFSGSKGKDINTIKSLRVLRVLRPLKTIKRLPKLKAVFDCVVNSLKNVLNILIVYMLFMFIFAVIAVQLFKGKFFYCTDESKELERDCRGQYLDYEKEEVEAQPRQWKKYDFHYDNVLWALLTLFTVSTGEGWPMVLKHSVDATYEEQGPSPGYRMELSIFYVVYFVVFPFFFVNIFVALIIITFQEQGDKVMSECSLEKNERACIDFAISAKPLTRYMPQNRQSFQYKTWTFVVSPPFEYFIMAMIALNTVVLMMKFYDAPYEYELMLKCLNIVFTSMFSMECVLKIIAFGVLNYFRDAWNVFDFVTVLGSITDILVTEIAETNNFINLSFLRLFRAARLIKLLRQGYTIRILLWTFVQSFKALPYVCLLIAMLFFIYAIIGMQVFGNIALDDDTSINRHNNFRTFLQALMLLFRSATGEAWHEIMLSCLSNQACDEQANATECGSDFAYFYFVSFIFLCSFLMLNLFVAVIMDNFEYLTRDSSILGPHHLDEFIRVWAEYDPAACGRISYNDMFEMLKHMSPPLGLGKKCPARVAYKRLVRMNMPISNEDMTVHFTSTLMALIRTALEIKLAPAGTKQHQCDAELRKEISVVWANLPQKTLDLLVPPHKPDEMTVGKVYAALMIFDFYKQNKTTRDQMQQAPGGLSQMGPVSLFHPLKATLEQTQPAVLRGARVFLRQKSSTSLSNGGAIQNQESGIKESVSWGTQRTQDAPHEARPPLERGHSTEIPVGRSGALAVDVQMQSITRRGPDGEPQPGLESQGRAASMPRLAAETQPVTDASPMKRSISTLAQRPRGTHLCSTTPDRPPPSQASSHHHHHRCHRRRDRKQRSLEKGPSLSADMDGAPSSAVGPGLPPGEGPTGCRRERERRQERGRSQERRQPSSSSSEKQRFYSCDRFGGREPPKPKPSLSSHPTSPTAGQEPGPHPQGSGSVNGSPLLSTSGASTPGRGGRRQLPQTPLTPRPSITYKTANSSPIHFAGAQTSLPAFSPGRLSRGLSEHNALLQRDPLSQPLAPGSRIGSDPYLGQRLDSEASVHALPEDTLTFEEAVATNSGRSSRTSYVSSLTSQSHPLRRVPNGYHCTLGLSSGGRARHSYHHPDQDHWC

Row | SMILES | inhibition
1 | CCC(C(=O)NC1CC1)n1nc(C)c2c(C)n(-c3ccc(C)cc3)nc2c1=O (stereo not given) | 9.6%
2 | CC(NC(=O)C1CCCN(C(=O)N(C)C)C1)c1ccccc1 (stereo not given) | 0.8%
3 | CC(C)CNC(=O)c1ccccc1Oc1ccccc1 | 3.1%
4 | COC(=O)Nc1nc2ccc(-c3n[nH]c(=O)c4ccccc34)cc2[nH]1 | -0.4%
5 | O=C1/C(=C/c2cccc(Br)c2)SC(=S)N1/N=C/c1cc([N+](=O)[O-])ccc1O | -2.1%
6 | Clc1ccc2nnnc(-c3ccccc3)c2c1 | 8.1%
7 | CCOC(=O)c1c(N2C(=O)C=CC2=O)sc(C)c1C | 65.5% (active)
8 | Cc1ccc(C(=O)N/C(=C\c2ccc(-c3cccc([N+](=O)[O-])c3)o2)C(=O)NCCCN2CCOCC2)cc1 | -1.4%
9 | CCc1nnc(NS(=O)(=O)c2ccc(NCc3cc(Br)ccc3O)cc2)s1 | -6.2%
10 | CCOC(=O)N1CCC(C(=O)NNC(=O)c2ccc(Cl)cc2Cl)CC1 | 6.9%
11 | COC(=O)C1=C(C)N(CCCC(=O)O)C(=O)NC1c1ccc(-c2ccccc2)cc1 (stereo not given) | -4.2%
12 | COc1nc2ccccc2nc1OC | -4.1%
13 | O=C(CSc1nnc(SCc2ccccc2)s1)N/N=C/c1c[nH]c2ccccc12 | 44.7%
14 | Cn1c(=O)c2c(n3cnnc13)-c1ccccc1CC21CCCC1 | 3.5%
15 | CC(=O)Nc1ccc(C(=O)/C=C/c2ccco2)cc1 | 30.9%
16 | NC(=O)c1ccc2c(=O)n3c(-c4cc(Cl)c(N)c(Cl)c4)csc3nc2c1 | -27%
17 | CC(=O)c1cccc(NC(=O)NNC(=O)c2ccc(-c3ccccc3)cc2)c1 | 22.1%
18 | COc1ccc(-c2nn(-c3ccccc3)cc2/C=C(\C#N)C(N)=O)cc1[N+](=O)[O-] | 43.3%
19 | O=C(CN1C(=O)C2CCCCC2C1=O)N1CCN(c2ncccn2)CC1 (stereo not given) | 10.4%
20 | COc1cc(C(=O)N/N=C/c2sc(N3CCOCC3)nc2-c2ccccc2)cc(OC)c1OC | 4.4%

Row | SMILES | inhibition
21 | COCCOC(=O)c1c(C)n(C)c2ccc(OC(=O)c3ccccc3F)cc12 | -3.1%
22 | COc1ccc(/C=C(\NC(=O)/C=C/c2ccco2)C(=O)NCCc2nc3ccccc3[nH]2)cc1 | 52.5% (active)
23 | CCOC(=O)c1c(-n2cnnn2)sc(C)c1C | -6.3%
24 | CC(C)CCN1C(Nc2ccccc2)=NC[C@@H]1C | 2.7%
25 | COc1ccc(C2=CC(c3c(C)nn(-c4ccccc4)c3Cl)n3nnnc3N2)cc1OC (stereo not given) | 24.3%
26 | O=C(Nc1ccc(S(=O)(=O)Nc2nccs2)cc1)c1cccc(N2C(=O)c3ccccc3C2=O)c1 | 49.1%
27 | COc1ccc(/C=C/c2ccc3c(Br)ccc(O)c3n2)cc1 | 32.5%
28 | O=C(CCN1C(=O)S/C(=C\c2ccccc2)C1=O)Nc1ccc(S(=O)(=O)Nc2nccs2)cc1 | -6.5%
29 | Clc1ccc(-n2nnnc2SCc2cn3ccccc3n2)cc1 | -7.5%
30 | CCN1CCCC1CNC(=O)c1cc2c(C)nc3ccccc3c2o1 (stereo not given) | 5.2%
31 | COc1ccc(N2C(=O)N(Cc3cccc(F)c3)c3ccccc3S2(=O)=O)cc1 | 55.6% (active)
32 | COc1ccccc1C(=O)OCC(=O)NC1CCCC1 | 16.7%
33 | CC(C)C(C(=O)O)N1C(=O)/C(=C/C=C/c2ccco2)SC1=S (stereo not given) | 49.5%
34 | CN1CCN(c2c(F)cc3c(=O)c(C(=O)O)cn(CCF)c3c2F)CC1 | 29.5%
35 | O=c1oc2ccccc2c2oc3cc(O)c(O)cc3c12 | 20%
36 | Cn1cccc1C(C#N)(CC#N)c1cccc(F)c1C#N (stereo not given) | 14.3%
37 | Cc1ccc2c(CN3CCN(Cc4ccccc4)CC3)cc(=O)oc2c1C | 6.6%
38 | CC(=O)c1ccc2noc(-c3cccc(F)c3)c2c1 | -6.7%
39 | CCCN1Cc2cccc(C(=O)NC(CC(=O)OCC)c3ccc(OC(C)C)cc3)c2C1=O (stereo not given) | -3.9%
40 | O=c1[nH]c(C2CCCN(S(=O)(=O)c3ccc(F)cc3)C2)nc2c1nnn2Cc1ccccc1 (stereo not given) | -1%

Row | SMILES | inhibition
41 | CC(C)O/C(=N\S(=O)(=O)c1ccc(Cl)cc1)c1ccccc1 | 3.7%
42 | CN(C(=S)Nc1ccc(SC(F)F)cc1)C(c1ccccc1)c1ccccc1 | -7.4%
43 | NC1=NC[C@@H](Cc2ccc(O)cc2)N1CCc1cccc(F)c1 | 16.7%
44 | O=C1c2ccccc2C(=O)N1c1cccc(-c2nc3ccccc3o2)c1 | 19.2%
45 | CCCCc1nc2sc3c(=O)n(N)cnc3c2c2c1CCCC2 | 8.9%
46 | CCOC(=O)C1=C(Cc2ccc(C)cc2)C(=O)c2ccccc2C1=O | 36%
47 | CNC(=O)c1c(C)[nH]c(=S)c(C#N)c1-c1ccco1 | -35.6%
48 | O=C(O)CC(C(=O)O)N1C(=O)/C(=C/C=C/c2ccco2)SC1=S (stereo not given) | 27.4%
49 | COc1cccc(/C=C(/CC(=O)Nc2ccc(N3CCOCC3)cc2)c2nc3ccccc3s2)c1 | 59.9% (active)
50 | COc1ccccc1NC(=O)C1=C(C)NC(=O)NC1c1ccccc1[N+](=O)[O-] (stereo not given) | 55.2% (active)
51 | CCCOc1ccc(-c2cc(C(F)(F)F)c(C#N)c(SCC(=O)O)n2)cc1 | 35.3%
52 | Cc1ccc(CNC(=O)CN2C(=O)NC(C)(c3ccccc3Cl)C2=O)cc1 (stereo not given) | 6.8%
53 | CCCCN(C)C(=O)CSc1nc(NCc2ccc(OC)cc2)c2ccccc2n1 | -1%
54 | N#Cc1c(-c2ccco2)cc(-c2ccccc2)[nH]c1=O | 48.2%
55 | Fc1cccc2sc(Nc3nnc(-c4ccccc4)o3)nc12 | 38.5%
56 | Cc1ccc(-c2nc(C=Nc3ccccc3)c(O)o2)cc1 | -6.2%
57 | CCn1c(SCC(=O)NNC(=O)c2ccc(C)cc2)nnc1C1CC1 | 7.6%
58 | Oc1c(Br)cc(/C=N/n2c(-c3ccccc3)n[nH]c2=S)c(O)c1Br | -12.3%
59 | O=C(N/N=C/c1sc(N2CCOCC2)nc1-c1ccccc1)c1cccc(S(=O)(=O)N2CCCC2)c1 | 51.1% (active)
60 | COc1cccc(-c2nn(-c3ccccc3)cc2C(=O)O)c1 | 1.6%
